Experiment [1] has as its target Acetylcholinesterase (Homo sapiens) (UniProt P22303). Nature of the experiment: Acetylcholinesterase (AChE) small molecule antagonists: colormetric cell-based qHTS assay (AID 1347395). Note: nearly all actives have a fitted effect of over 30% in size. Note: potency is the fitted concentration of half-maximal effect. In outline: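 SH-SY5Y cells, plated overnight at 37 C, were exposed to compounds for 30 min at 37 C and 5% CO2. Acetylthiocholine plus DTNB was then added, and thiocholine from endogenous AChE was quantified colorimetrically after 90 min at 37 C.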

For experiment [2] the target is unchanged. Nature of the experiment: Acetylcholinesterase (AChE) small molecule antagonists: enzyme-based qHTS assay (AID 1347397). Note: nearly all actives have a fitted effect of over 55% in size. The conditions noted are these: Potency: AChE enzyme activity inhibition; outcome: AChE enzyme activity inhibition. In a few lines:
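Colorimetric DTNB readout of acetylthiocholine hydrolysis, 10 min at room temperature, after 30 min room-temperature exposure of 50 mU/mL recombinant human enzyme to compound; DMSO vehicle control.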
In general terms: qHTS replaces the single test concentration by a dilution series.

Experiment [3] shares this target. Description: Acetylcholinesterase (AChE) small molecule antagonists: fluorescence cell-based qHTS assay (AID 1347398). Note: nearly all actives have a fitted effect of over 50% in size. Note: potency is the fitted concentration of half-maximal effect. The conditions noted are these: Potency: AChE activity; outcome: AChE activity. In a few lines: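 Cellular AChE activity read as thiocholine from acetylthiocholine hydrolysis, detected by Thiolite Green fluorescence at 490/520 nm after 40 min at room temperature. Compounds were pre-incubated 30 min at 37 C on adherent SH-SY5Y cells.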

Experiment [4] has the same target. Description: Acetylcholinesterase (AChE) small molecule antagonists: enzyme-based qHTS assay with human liver microsomes (AID 1347399). Note: nearly all actives have a fitted effect of over 60% in size. Conditions: Potency: qHTS inhibition; outcome: qHTS inhibition. In a few lines:
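Recombinant human AChE (50 mU/mL in the enzyme mix) and human liver microsomes (0.25 mg/mL final) were preincubated with compound and NADPH (0.25 mg/mL final) for 30 min at 37 C. Acetylthiocholine/DTNB was then added; thiocholine was read colorimetrically after 10 min at room temperature.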

“And” between values parts separate entries of the source, which are not always exact repeats. Equal entries are not always repeated. Values without a mark were called inactive. Records with an inconclusive call do not appear. The source made the active and inactive calls. Calls come from the whole dose curve.
% is set by controls: 0 for no effect and ±100 for the full control effect.

Sequence of Acetylcholinesterase (Homo sapiens) (P22303 whole entry, looked up): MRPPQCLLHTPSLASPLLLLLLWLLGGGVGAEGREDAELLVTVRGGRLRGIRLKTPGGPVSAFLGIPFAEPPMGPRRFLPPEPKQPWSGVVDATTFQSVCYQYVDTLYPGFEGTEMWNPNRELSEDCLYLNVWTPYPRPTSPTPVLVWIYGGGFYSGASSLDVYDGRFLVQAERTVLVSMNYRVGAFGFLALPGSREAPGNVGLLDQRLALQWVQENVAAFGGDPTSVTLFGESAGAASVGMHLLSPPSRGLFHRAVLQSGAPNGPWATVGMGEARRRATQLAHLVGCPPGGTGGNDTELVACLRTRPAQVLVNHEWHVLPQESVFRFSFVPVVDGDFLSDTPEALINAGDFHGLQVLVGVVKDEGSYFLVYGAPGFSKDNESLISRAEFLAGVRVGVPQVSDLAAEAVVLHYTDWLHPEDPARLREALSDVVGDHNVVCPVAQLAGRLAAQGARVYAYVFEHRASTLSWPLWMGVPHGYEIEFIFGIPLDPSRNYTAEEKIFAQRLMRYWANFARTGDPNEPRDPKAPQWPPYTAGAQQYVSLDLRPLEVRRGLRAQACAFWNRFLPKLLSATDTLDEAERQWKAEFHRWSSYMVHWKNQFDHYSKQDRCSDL

In the case of `Cc1nc(-c2ccc(Cl)cc2)oc1COC(C)(C)C(=O)O`, the Potency entry in experiment [1], in experiment [2], in experiment [3] and in experiment [4] was “inactive” throughout.

Turning to `O=C(O)c1cc(=O)c2ccccc2o1`, the Potency entry in experiment [1], in experiment [2], in experiment [3] and in experiment [4] was “inactive” in each case.

In the case of `CC1=CCC2C(C1)C2(C)C` (configuration not stated), the Potency entry in experiment [1], in experiment [2], in experiment [3] and in experiment [4] was “inactive” throughout.

Turning to `CCN(CC)CCCC(C)Nc1ccnc2cc(Cl)ccc12` (configuration not stated), the Potency in experiment [1] is 9.52 µM (active); in experiment [3] it was 3.79 µM (active). For the same molecule, the activity change, negative = inhibition in experiment [2] is -3.67% [at 10.5 µM]; in experiment [4] it was -0.628% [at 10.5 µM] and -0.0844% [at 23.6 µM].

With `COc1ccc(S(=O)(=O)N2c3ccc(Cl)cc3[C@@](O)(c3ccccc3Cl)[C@H]2C(=O)N2CCC[C@@H]2C(N)=O)cc1OC`, the Potency result in experiment [1], in experiment [2], in experiment [3] and in experiment [4] was “inactive” each time.

With `CC(COc1ccccc1)NC(C)C(O)c1ccc(O)cc1` (configuration not stated), the Potency result in experiment [1], in experiment [2], in experiment [3] and in experiment [4] was “inactive” throughout.

Regarding `O=C1CCC(=O)N1Cl`, the Potency result in experiment [1], in experiment [2], in experiment [3] and in experiment [4] was “inactive” each time.

In the case of `CCc1cc(Cc2cc(CC)c(N)c(CC)c2)cc(CC)c1N`, the Potency entry in experiment [1], in experiment [2], in experiment [3] and in experiment [4] was “inactive” each time.

On to `C=C(C)C(=O)OCCCCCCCCCCOC(=O)C(=C)C`, for which the Potency entry in experiment [1], in experiment [2], in experiment [3] and in experiment [4] was “inactive” each time.

Turning to `CCCCCCCCCCC=O`, the Potency entry in experiment [1], in experiment [2], in experiment [3] and in experiment [4] was “inactive” in each case.

In the case of `C/C=C/C=C/C=O`, the Potency entry in experiment [1], in experiment [2], in experiment [3] and in experiment [4] was “inactive” each time.

As to `CCOC(=O)COc1cc(-n2ncc(C(F)(F)F)c(C)c2=O)c(F)cc1Cl`, the Potency entry in experiment [1], in experiment [2], in experiment [3] and in experiment [4] was “inactive” throughout.

Turning to `CCCSS/C(CCO)=C(\C)N(C=O)Cc1cnc(C)nc1N`, the Potency entry in experiment [1], in experiment [2], in experiment [3] and in experiment [4] was “inactive” each time.

Take `CC(C)(C)NCC(O)COc1ccc(NC(=O)NC2CCCCC2)cc1` (configuration not stated): the Potency entry in experiment [1], in experiment [2], in experiment [3] and in experiment [4] was “inactive” throughout.

Regarding `O=C(O)CCN(C1(C(=O)NO)CCCC1)S(=O)(=O)c1ccc(Oc2ccc(F)cc2)cc1`, the Potency result in experiment [1], in experiment [2], in experiment [3] and in experiment [4] was “inactive” throughout.

`CC(C)(C)CC(C)(C)c1ccc(OCCO)cc1`: the Potency result in experiment [1], in experiment [2], in experiment [3] and in experiment [4] was “inactive” throughout.

Take `CC(=O)S[C@@H]1CC2=CC(=O)CC[C@]2(C)[C@H]2CC[C@@]3(C)[C@@H](CC[C@@]34CCC(=O)O4)[C@H]12`: the Potency result in experiment [1], in experiment [2], in experiment [3] and in experiment [4] was “inactive” in each case.

Consider `CC(=O)c1cccnc1`, for which the Potency result in experiment [1], in experiment [2], in experiment [3] and in experiment [4] was “inactive” in each case.

Regarding `COc1cc(OC)c2ccc(=O)oc2c1`, the Potency entry in experiment [1], in experiment [2], in experiment [3] and in experiment [4] was “inactive” in each case.

Regarding `CCCC(=O)OCCc1ccccc1`, the Potency result in experiment [1], in experiment [2], in experiment [3] and in experiment [4] was “inactive” each time.

In the case of `N#Cc1ccc(C(c2ccc(C#N)cc2)n2cncn2)cc1`, the Potency entry in experiment [1], in experiment [2], in experiment [3] and in experiment [4] was “inactive” throughout.

In the case of `CCC(=O)CC`, the Potency entry in experiment [1], in experiment [2], in experiment [3] and in experiment [4] was “inactive” throughout.

As for `N[C@H]1C(O)O[C@H](CO)[C@@H](O)[C@@H]1O` (some centres not stated), the Potency entry in experiment [1], in experiment [2], in experiment [3] and in experiment [4] was “inactive” throughout.

Turning to `O=C1CCCN1C1CCCCC1`, the Potency entry in experiment [1], in experiment [2], in experiment [3] and in experiment [4] was “inactive” each time.

`Clc1ccc2n[nH]nc2c1`: the Potency result in experiment [1], in experiment [2], in experiment [3] and in experiment [4] was “inactive” each time.

Take `C1=COCCC1`: the Potency entry in experiment [1], in experiment [2], in experiment [3] and in experiment [4] was “inactive” each time.

For `CCOC(=O)C(=O)c1csc(NC=O)n1`, the Potency entry in experiment [1], in experiment [2], in experiment [3] and in experiment [4] was “inactive” throughout.

As for `O=C(CC(=O)C(F)(F)F)c1ccccc1`, the Potency result in experiment [1], in experiment [2], in experiment [3] and in experiment [4] was “inactive” each time.

Source of the values: PubChem BioAssay (Tox21).
